Results filed as inconclusive are left out. Activity calls are given as the source filed them. Unless noted, calls follow the shape of the full dose curve.
Key:
[1] = qHTS assay to identify small molecule agonists of the peroxisome proliferator-activated receptor delta (PPARd) signaling pathway - cell viability counter screen (AID 743211; active = well fitted curve in the direction sought with a large enough effect in the repeat runs; an effect the other way counts as inactive or inconclusive; also: nearly all actives have a fitted effect of over 55% in size)
In short: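 PPARd-bla HEK293H cells (UAS-beta-lactamase reporter) were treated with compounds for 17 h at 37 C. Viability was then read in the same wells by CellTiter-Glo luminescence after 30 min at room temperature.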

[2] = molecular target: Peroxisome proliferator-activated receptor delta (Homo sapiens) (UniProt Q03181); test: qHTS assay to identify small molecule agonists of the peroxisome proliferator-activated receptor delta (PPARd) signaling pathway (AID 743212)
Sequence of Peroxisome proliferator-activated receptor delta (Homo sapiens) (Q03181 whole entry, looked up): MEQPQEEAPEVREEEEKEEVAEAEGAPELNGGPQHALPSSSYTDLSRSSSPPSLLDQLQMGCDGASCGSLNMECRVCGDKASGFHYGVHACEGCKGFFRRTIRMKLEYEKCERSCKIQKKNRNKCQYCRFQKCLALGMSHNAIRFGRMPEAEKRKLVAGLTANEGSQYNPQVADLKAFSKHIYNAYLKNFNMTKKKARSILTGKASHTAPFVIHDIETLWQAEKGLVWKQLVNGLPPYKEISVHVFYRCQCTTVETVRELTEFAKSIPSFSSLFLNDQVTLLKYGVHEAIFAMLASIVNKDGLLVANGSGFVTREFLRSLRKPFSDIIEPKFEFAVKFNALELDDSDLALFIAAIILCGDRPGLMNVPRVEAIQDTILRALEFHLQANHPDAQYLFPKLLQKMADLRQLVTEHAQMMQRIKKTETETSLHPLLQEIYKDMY
In short: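 Steps: seed PPARd-bla HEK293H cells; incubate 5 h, 37 C, 5% CO2; add compounds in DMSO; incubate, 37 C; add LiveBLAzer B/G FRET substrate; hold 2 h at room temperature; measure fluorescence.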

[3] = qHTS assay to identify small molecule antagonists of the peroxisome proliferator-activated receptor delta (PPARd) signaling pathway - cell viability counter screen (AID 743213; active = well fitted curve in the direction sought with a large enough effect in the repeat runs; an effect the other way counts as inactive or inconclusive; also: nearly all actives have a fitted effect of over 50% in size)
In short: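 Cytotoxicity counter screen: CellTiter-Glo luminescence read 30 min after addition, in the same wells as the reporter assay. There, PPARd UAS-bla HEK293H cells (3000/well) were treated 17 h at 37 C with compound and 300 nM L165041.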

[4] = molecular target: Peroxisome proliferator-activated receptor delta (Homo sapiens) (UniProt Q03181); test: qHTS assay to identify small molecule antagonists of the peroxisome proliferator-activated receptor delta (PPARd) signaling pathway (AID 743215; active = well fitted inhibition curve with a large enough effect in the signal ratio in the repeat runs, not every such curve was filed as active; the % refers to the signal ratio;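 also: cells stimulated with agonist L165041 at 300 nM final during compound exposure; series mostly up to about 62 µM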)
In short: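 Fluorescence from cleaved LiveBLAzer B/G FRET substrate (2 h, room temperature) reports PPARd-driven beta-lactamase in HEK293H UAS-bla cells. Cells had been treated 17 h at 37 C with compound plus 300 nM final L165041.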

[5] = qHTS assay to identify small molecule agonists of the farnesoid-X-receptor (FXR) signaling pathway - cell viability counter screen (AID 743218; active = well fitted curve in the direction sought with a large enough effect in the repeat runs; an effect the other way counts as inactive or inconclusive; also: nearly all actives have a fitted effect of over 45% in size)
In short: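 Readout: CellTiter-Glo luminescence, 30 min RT, multiplexed after the FXR-bla FRET reading. HEK 293T FXR-UAS-bla cells received compound 5 h post-plating and were incubated 16 h at 37 C.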

[6] = qHTS assay to identify small molecule antagonists of the farnesoid-X-receptor (FXR) signaling pathway - cell viability counter screen (AID 743221; active = well fitted cell-killing curve with a large enough effect in the repeat runs, not every such curve was filed as active; also: nearly all actives have a fitted effect of over 50% in size)
In short: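 FXR-UAS-bla HEK 293T cells were treated with test compounds plus chenodeoxycholic acid (50 uM final) for 16 h at 37 C. Cell viability in the same wells was then read as CellTiter-Glo luminescence after 30 min at room temperature.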

[7] = molecular target: Vitamin D3 receptor (Homo sapiens) (UniProt P11473); test: qHTS assay to identify small molecule antagonists of the vitamin D receptor (VDR) signaling pathway (AID 743223; active = well fitted inhibition curve with a large enough effect in the signal ratio in the repeat runs, not every such curve was filed as active; the % refers to the signal ratio)
Sequence of Vitamin D3 receptor (Homo sapiens) (P11473 whole entry, looked up): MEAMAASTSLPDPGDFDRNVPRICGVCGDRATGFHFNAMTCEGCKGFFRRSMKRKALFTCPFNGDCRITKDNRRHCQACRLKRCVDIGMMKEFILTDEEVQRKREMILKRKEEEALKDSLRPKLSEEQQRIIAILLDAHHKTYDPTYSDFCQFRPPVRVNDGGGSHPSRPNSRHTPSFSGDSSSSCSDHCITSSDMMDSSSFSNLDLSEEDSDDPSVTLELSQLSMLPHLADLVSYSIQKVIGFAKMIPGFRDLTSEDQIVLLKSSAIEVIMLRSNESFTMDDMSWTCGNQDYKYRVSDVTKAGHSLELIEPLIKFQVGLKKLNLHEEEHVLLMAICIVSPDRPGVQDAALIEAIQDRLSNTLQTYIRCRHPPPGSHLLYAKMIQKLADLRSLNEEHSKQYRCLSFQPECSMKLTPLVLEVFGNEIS
In short: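 VDR-bla cells were plated, incubated 4 h at 37C, then given compound and 1alpha,25-dihydroxyvitamin D3 (3 nM final). After 16 h at 37C, LiveBLAzer B/G FRET substrate was added for 2 h at room temperature and fluorescence read.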

[8] = qHTS assay to identify small molecule agonists of the vitamin D receptor (VDR) signaling pathway - cell viability counter screen (AID 743224; active = well fitted curve in the direction sought with a large enough effect in the repeat runs; an effect the other way counts as inactive or inconclusive; also: series mostly up to about 63 µM; nearly all actives have a fitted effect of over 50% in size)
In short: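 In parallel with the bla FRET readout, cytotoxicity toward VDR-bla cells after 16 h compound exposure was assessed by CellTiter-Glo, with luminescence recorded after a 30 min room-temperature incubation.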

[9] = qHTS assay to identify small molecule agonists of the NFkB signaling pathway - cell viability counter screen (AID 1159515); also: series mostly up to about 61 µM; nearly all actives have a fitted effect of over 55% in size
In short: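 Plate 2,000 NFkB-bla ME-180 cells/well; incubate overnight. Add compounds, 5 hr at 37 C. Add FRET substrate, 1.5 hr RT. Add CellTiter-Glo, 30 min RT; read luminescence.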

[10] = qHTS assay to identify small molecule agonists of the endoplasmic reticulum stress response signaling pathway (AID 1159516; active = well fitted activation curve with a large enough effect in the signal ratio in the repeat runs, not every such curve was filed as active; the % refers to the signal ratio)
In short: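 Beta-lactamase expression from the ER stress response element in HeLa reporter cells is quantified with the LiveBLAzer B/G FRET substrate, read at 405 nm excitation after 2 hr at room temperature, following 5 hr compound treatment at 37 C.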

[11] = qHTS assay to identify small molecule agonists of the endoplasmic reticulum stress response signaling pathway - cell viability counter screen (AID 1159517); also: series mostly up to about 61 µM; nearly all actives have a fitted effect of over 50% in size
In short: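 After overnight attachment, ESRE-bla HeLa cells were treated with Tox21 library compounds for 5 hr. CellTiter-Glo luminescence, read 30 min post-addition at room temperature, reported viability.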

[12] = qHTS assay to identify small molecule antagonists of the retinoid-related orphan receptor gamma (ROR-gamma) signaling pathway - cell viability counter screen (AID 1159520; active = well fitted curve in the direction sought with a large enough effect in the repeat runs; an effect the other way counts as inactive or inconclusive; also: nearly all actives have a fitted effect of over 50% in size)
In short: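 Cytotoxicity was read from cellular ATP (CellTiter-Glo luminescence) after 16 hr at 37 C with 1 uM doxycycline induction. The inducer was added 2 hr after compound transfer to Tet-on ROR gamma CHO cells.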

[13] = molecular target: Nuclear receptor ROR-gamma (Homo sapiens) (UniProt P51449); test: qHTS assay to identify small molecule antagonists of the retinoid-related orphan receptor gamma (ROR-gamma) signaling pathway (AID 1159521; active = well fitted curve in the direction sought with a large enough effect in the repeat runs; an effect the other way counts as inactive or inconclusive)
In short: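 Tet-on RORγ CHO cells carrying a ROR response element–luciferase reporter were pretreated with compounds for 2 h, then induced with 1 uM (final) doxycycline hyclate for 16 h at 37 C. Antagonism was read as decreased ONE-Glo luminescence.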

[14] = qHTS assay to identify small molecule agonists of the AP-1 signaling pathway - cell viability counter screen (AID 1159525); also: nearly all actives have a fitted effect of over 55% in size
In short: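 Intracellular ATP by Cell Titer Glo luminescence (30 min, RT) in the same ME-180 AP-1-bla wells after the 5 h compound exposure at 37 °C. Normalised to tetra n-octyl ammonium bromide and DMSO controls.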

[15] = qHTS assay to identify small molecule agonists of the AP-1 signaling pathway (AID 1159526)
[16] = molecular target: Retinoic acid receptor RXR-alpha (Homo sapiens) (UniProt P19793); test: qHTS assay to identify small molecule agonists of the RXR signaling pathway (AID 1159527); also: nearly all actives have a fitted effect of over 35% in size
Sequence of Retinoic acid receptor RXR-alpha (Homo sapiens) (P19793 whole entry, looked up): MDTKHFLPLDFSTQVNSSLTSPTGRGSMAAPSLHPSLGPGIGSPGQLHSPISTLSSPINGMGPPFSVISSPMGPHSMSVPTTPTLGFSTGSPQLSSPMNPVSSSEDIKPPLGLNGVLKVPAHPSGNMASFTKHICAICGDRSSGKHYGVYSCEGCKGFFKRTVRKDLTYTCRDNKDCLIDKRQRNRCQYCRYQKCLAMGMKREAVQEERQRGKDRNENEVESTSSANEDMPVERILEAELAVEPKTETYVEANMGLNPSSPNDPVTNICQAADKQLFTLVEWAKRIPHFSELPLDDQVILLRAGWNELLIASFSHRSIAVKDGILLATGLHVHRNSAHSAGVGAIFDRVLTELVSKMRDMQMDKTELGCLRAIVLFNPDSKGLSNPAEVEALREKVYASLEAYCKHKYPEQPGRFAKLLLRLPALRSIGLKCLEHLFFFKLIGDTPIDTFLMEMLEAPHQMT
In short: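 GeneBLAzer RXR-alpha-UAS-bla HEK 293T cells in medium with 2% charcoal-stripped FBS, pre-incubated 5 hr at 37 C, then exposed to compounds 16 hr. Beta-lactamase reporter read by FRET substrate, 2 hr room temperature, 460/530 nm emission.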

[17] = molecular target: Bile acid receptor (Homo sapiens) (UniProt Q96RI1); test: qHTS assay to identify small molecule antagonists of the farnesoid-X-receptor (FXR) signaling pathway (AID 743217; active = well fitted inhibition curve with a large enough effect in the signal ratio in the repeat runs, not every such curve was filed as active; the % refers to the signal ratio)
Sequence of Bile acid receptor (Homo sapiens) (Q96RI1 whole entry, looked up): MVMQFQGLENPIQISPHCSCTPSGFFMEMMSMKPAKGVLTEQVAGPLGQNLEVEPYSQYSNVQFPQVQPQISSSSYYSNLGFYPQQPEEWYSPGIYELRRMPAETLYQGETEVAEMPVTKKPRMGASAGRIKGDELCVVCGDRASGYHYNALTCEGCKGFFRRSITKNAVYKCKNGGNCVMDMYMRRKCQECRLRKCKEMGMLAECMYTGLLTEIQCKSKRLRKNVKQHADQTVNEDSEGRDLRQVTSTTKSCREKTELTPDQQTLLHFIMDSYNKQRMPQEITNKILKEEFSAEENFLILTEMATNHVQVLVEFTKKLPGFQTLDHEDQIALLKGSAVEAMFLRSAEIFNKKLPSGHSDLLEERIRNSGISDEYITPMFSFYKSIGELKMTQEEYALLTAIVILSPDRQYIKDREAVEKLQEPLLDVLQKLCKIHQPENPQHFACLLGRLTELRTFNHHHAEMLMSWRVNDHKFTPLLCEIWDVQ
In short: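 FRET fluorescence after 2 h room-temperature LiveBLAzer loading gives the readout. Prior step: FXR-bla HEK 293T cells, seeded and incubated 5 h, received test compounds plus 50 uM final CDCA for 16 h at 37 °C.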

[18] = molecular target: Bile acid receptor (Homo sapiens) (UniProt Q96RI1); test: qHTS assay to identify small molecule agonists of the farnesoid-X-receptor (FXR) signaling pathway (AID 743220; active = well fitted activation curve with a large enough effect in the signal ratio in the repeat runs, not every such curve was filed as active; the % refers to the signal ratio)
In short: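 FXR-UAS-bla HEK 293T cells carrying a UAS-driven beta-lactamase reporter were plated for 5 h at 37C/5% CO2, then exposed to DMSO-dissolved Tox21 10K compounds for 16 h at 37C. A LiveBLAzer B/G FRET substrate was loaded for 2 h at room temperature before fluorescence reading.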

[19] = molecular target: Vitamin D3 receptor (Homo sapiens) (UniProt P11473); test: qHTS assay to identify small molecule agonists of the vitamin D receptor (VDR) signaling pathway (AID 743222)
In short: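 Following 4 h attachment at 37C, VDR-bla cells (2,000 per well) received DMSO-dissolved compounds or controls. After 16 h incubation, LiveBLAzer B/G FRET substrate was added and fluorescence read 2 h later at room temperature.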

[20] = qHTS assay to identify small molecule antagonists of the vitamin D receptor (VDR) signaling pathway - cell viability counter screen (AID 743225; active = well fitted curve in the direction sought with a large enough effect in the repeat runs; an effect the other way counts as inactive or inconclusive; also: nearly all actives have a fitted effect of over 50% in size)
In short: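 VDR-bla HEK 293T cells, 4 h pre-incubation at 37C, then compound plus 1-alpha,25-dihydroxyvitamin D3 (3 nM final) for 16 h. After the beta-lactamase FRET read, CellTiter-Glo was added to the same wells; luminescence after 30 min at room temperature.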

Measured: Potency

Clc1ccc2c(c1)Nc1ccccc1S2
not listed: [17] | [18] | [19] | [20]
inactive: all other assays above

CC(C)C(=O)Nc1cccc(C2CN3CCSC3=N2)c1 (centres undefined)
not listed: [8] | [20]
inactive: all other assays above

C/C(=N\O)c1ccc(OCC(=O)N2CCCCC2)cc1
not listed: [7] | [8] | [19] | [20]
inactive: all other assays above

CCOC(=O)[C@H](CCc1ccccc1)N[C@H]1CS[C@H](c2cccs2)CN(CC(=O)O)C1=O
not listed: [7] | [17] | [18] | [19]
inactive: all other assays above

COc1cc(S(N)(=O)=O)cc(C(=O)O)c1OC
not listed: [17] | [18] | [19]
inactive: all other assays above

CC/C=C\CCOC(=O)c1ccccc1
not listed: [19]
inactive: all other assays above

N#Cc1cc(NC(=O)C(=O)O)c(Cl)c(NC(=O)C(=O)O)c1
not listed: [17] | [18]
inactive: all other assays above

CCCCNCC
not listed: [7] | [8] | [17] | [18] | [19]
inactive: all other assays above

CC(O)C(CO)C(C)O (centres undefined)
not listed: [7] | [17] | [18] | [19] | [20]
inactive: all other assays above

Cc1cc(C)c(N)c(Cl)c1
not listed: [17] | [18]
inactive: all other assays above

C[C@H]1COc2c(C3(N)CC3)c(F)cc3c(=O)c(C(=O)O)cn1c23
not listed: [19]
inactive: all other assays above

O=CN1CCCCC1
not listed: [17] | [18] | [20]
inactive: all other assays above

CC1(C)C(=O)C(C)(C)C1=O
inactive: all assays above

CCOCCOCCOC(C)=O
not listed: [7] | [8]
inactive: all other assays above

C=CCON/C(CCC)=C1\C(=O)CC(C)(C)C(C(=O)OC)=C1O
not listed: [18] | [19]
inactive: all other assays above

CCCCCCCCCCCBr
not listed: [8]
inactive: all other assays above

COC(=O)c1c(C)cc(O)c(C)c1O
not listed: [17] | [18]
inactive: all other assays above

O=C(CCBr)N1CCN(C(=O)CCBr)CC1
not listed: [8]
inactive: all other assays above

C=COCCCCO
not listed: [7] | [17] | [18] | [19]
inactive: all other assays above

CC(C)CC(O)Cc1ccccc1 (centres undefined)
not listed: [7] | [17] | [18] | [20]
inactive: all other assays above

CN1C(CCl)Nc2cc(Cl)c(S(N)(=O)=O)cc2S1(=O)=O (centres undefined)
not listed: [17] | [18] | [19]
inactive: all other assays above

Cc1ccc(OC(=O)CC(C)C)cc1
not listed: [4] | [6] | [7] | [8] | [19] | [20]
inactive: all other assays above

CCCCCCCCC1CO1 (centres undefined)
inactive: all assays above

NC(=O)CC[C@@H](N)C(=O)O
not listed: [17] | [18] | [19] | [20]
inactive: all other assays above

C=CC(=O)CC
not listed: [17]
inactive: all other assays above

C[C@@H](CN1CC(=O)NC(=O)C1)N1CC(=O)NC(=O)C1
not listed: [17] | [18]
inactive: all other assays above

Cc1ccc(Br)cc1
not listed: [8] | [17] | [18]
inactive: all other assays above

Cc1ccccc1OCC(=O)O
not listed: [7] | [8]
inactive: all other assays above

CCCc1ncc(C(=O)O)s1
not listed: [8]
inactive: all other assays above

CCOC(=O)CC(C(C)=O)C(C)=O
not listed: [8] | [17] | [18] | [20]
inactive: all other assays above

OCCC(F)(F)C(F)(F)C(F)(F)C(F)(F)C(F)(F)C(F)(F)F
not listed: [7] | [19]
inactive: all other assays above

BrCCOc1ccccc1
inactive: all assays above

CCCCCC(=O)CC
not listed: [4]
inactive: all other assays above
